# Experimental data taken from ChEMBL document CHEMBL1961873, “Compounds: GSK PKIS; Assays: Nanosyn kinase panel” (2012).
# Key:
# [1] = target: Sphingosine kinase 1 (Homo sapiens) (UniProt Q9NYA1); conditions: at 1 µM;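 further: mean SPHK1 inhibition value reported from the GSK PKIS kinase panel screen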
# [2] = target: T1, Sphingosine kinase 2 (Homo sapiens) (UniProt Q9NRA0); conditions: at 0.1 µM
# T1 sequence (whole entry): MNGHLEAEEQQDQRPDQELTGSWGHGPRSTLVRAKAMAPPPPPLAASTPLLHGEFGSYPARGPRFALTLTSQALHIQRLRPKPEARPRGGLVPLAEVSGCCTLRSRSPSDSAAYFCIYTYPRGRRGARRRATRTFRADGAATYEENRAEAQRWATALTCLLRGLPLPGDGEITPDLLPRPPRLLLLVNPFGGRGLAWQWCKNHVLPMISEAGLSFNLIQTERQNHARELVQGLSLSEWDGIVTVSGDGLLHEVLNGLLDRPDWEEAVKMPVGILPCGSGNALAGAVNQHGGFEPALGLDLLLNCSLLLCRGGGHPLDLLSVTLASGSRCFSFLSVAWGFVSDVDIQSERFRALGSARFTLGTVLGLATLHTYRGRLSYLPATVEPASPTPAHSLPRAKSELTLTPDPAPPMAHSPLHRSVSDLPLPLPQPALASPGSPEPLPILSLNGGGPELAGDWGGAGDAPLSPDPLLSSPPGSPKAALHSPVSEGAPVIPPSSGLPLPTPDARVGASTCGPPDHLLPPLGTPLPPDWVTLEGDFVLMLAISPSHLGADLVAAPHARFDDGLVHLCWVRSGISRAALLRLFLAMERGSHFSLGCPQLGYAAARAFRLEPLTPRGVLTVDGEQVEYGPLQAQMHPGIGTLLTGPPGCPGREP
# [3] = target: T1, Sphingosine kinase 2 (Homo sapiens); conditions: at 1 µM
# [4] = target: Casein kinase II subunit alpha (Homo sapiens) (UniProt P68400); conditions: at 0.1 µM
# [5] = target: Casein kinase II subunit alpha (Homo sapiens) (UniProt P68400); conditions: at 1 µM
# [6] = target: T2, Inhibitor of nuclear factor kappa-B kinase subunit alpha (Homo sapiens) (UniProt O15111); conditions: at 0.1 µM
# T2 sequence (whole entry): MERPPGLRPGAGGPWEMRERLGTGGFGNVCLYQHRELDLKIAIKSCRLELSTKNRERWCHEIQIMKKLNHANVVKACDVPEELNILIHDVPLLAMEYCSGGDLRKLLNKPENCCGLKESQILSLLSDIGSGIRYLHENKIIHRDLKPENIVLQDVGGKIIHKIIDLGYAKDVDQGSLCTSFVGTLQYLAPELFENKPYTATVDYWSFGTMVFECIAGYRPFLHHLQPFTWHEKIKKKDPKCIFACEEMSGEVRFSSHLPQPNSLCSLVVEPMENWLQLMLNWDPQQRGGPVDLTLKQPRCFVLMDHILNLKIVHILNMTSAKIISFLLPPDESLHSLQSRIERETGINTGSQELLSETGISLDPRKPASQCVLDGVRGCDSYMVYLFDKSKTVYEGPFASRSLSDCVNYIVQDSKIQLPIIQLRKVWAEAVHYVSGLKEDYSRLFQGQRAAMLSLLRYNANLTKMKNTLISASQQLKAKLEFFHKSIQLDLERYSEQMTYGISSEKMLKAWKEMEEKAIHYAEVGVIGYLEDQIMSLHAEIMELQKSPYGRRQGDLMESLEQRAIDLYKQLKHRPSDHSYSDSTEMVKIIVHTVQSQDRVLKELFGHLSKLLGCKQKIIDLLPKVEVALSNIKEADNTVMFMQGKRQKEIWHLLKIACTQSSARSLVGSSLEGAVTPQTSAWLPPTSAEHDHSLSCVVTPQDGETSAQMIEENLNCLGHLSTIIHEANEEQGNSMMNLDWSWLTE
# [7] = target: T2, Inhibitor of nuclear factor kappa-B kinase subunit alpha (Homo sapiens); conditions: at 1 µM
# [8] = target: T3, Inhibitor of nuclear factor kappa-B kinase subunit beta (Homo sapiens) (UniProt O14920); conditions: at 0.1 µM
# T3 sequence (whole entry): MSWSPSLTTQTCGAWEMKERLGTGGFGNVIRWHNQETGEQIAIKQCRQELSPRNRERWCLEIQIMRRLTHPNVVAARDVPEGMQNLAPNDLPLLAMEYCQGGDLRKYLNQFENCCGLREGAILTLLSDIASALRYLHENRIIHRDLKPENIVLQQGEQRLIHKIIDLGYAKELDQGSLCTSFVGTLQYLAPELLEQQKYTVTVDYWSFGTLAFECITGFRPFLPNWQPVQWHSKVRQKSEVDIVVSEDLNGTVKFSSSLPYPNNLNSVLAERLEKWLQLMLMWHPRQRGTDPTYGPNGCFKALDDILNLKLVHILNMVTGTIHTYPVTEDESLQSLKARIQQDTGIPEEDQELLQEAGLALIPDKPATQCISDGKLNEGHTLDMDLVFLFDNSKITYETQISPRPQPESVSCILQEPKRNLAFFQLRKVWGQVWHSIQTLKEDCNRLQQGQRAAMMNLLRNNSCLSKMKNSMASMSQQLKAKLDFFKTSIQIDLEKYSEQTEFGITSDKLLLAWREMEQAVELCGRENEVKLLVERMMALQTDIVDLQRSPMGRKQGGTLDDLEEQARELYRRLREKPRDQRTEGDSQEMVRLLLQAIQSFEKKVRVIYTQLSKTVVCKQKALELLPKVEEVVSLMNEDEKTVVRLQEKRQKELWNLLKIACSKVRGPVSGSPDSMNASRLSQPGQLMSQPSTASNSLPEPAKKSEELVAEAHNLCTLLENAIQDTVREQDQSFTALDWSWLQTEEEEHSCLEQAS
# [9] = target: T3, Inhibitor of nuclear factor kappa-B kinase subunit beta (Homo sapiens); conditions: at 1 µM
# [10] = target: T4, Inhibitor of nuclear factor kappa-B kinase subunit epsilon (Homo sapiens) (UniProt Q14164); conditions: at 0.1 µM
# T4 sequence (whole entry): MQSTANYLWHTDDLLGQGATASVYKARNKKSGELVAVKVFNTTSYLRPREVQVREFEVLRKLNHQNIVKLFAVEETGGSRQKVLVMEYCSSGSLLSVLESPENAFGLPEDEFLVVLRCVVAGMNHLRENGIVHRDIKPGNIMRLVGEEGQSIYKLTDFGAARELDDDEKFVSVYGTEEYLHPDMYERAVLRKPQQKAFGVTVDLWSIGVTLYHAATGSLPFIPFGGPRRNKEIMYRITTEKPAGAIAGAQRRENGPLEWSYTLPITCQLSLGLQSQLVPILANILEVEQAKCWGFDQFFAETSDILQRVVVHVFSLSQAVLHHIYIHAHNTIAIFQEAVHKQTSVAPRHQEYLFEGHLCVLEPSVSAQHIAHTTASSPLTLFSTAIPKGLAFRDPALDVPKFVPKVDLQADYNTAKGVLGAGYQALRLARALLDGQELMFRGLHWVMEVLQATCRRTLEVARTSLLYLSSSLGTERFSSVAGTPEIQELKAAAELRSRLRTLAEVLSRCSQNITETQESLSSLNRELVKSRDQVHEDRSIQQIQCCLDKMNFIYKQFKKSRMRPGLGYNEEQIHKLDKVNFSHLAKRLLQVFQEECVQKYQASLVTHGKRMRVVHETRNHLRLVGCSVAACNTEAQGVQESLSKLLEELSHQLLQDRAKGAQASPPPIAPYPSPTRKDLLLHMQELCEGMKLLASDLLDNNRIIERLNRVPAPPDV
# [11] = target: T4, Inhibitor of nuclear factor kappa-B kinase subunit epsilon (Homo sapiens); conditions: at 1 µM
# [12] = target: T5, Serine/threonine-protein kinase Nek1 (Homo sapiens) (UniProt Q96PY6); conditions: at 0.1 µM
# T5 sequence (whole entry): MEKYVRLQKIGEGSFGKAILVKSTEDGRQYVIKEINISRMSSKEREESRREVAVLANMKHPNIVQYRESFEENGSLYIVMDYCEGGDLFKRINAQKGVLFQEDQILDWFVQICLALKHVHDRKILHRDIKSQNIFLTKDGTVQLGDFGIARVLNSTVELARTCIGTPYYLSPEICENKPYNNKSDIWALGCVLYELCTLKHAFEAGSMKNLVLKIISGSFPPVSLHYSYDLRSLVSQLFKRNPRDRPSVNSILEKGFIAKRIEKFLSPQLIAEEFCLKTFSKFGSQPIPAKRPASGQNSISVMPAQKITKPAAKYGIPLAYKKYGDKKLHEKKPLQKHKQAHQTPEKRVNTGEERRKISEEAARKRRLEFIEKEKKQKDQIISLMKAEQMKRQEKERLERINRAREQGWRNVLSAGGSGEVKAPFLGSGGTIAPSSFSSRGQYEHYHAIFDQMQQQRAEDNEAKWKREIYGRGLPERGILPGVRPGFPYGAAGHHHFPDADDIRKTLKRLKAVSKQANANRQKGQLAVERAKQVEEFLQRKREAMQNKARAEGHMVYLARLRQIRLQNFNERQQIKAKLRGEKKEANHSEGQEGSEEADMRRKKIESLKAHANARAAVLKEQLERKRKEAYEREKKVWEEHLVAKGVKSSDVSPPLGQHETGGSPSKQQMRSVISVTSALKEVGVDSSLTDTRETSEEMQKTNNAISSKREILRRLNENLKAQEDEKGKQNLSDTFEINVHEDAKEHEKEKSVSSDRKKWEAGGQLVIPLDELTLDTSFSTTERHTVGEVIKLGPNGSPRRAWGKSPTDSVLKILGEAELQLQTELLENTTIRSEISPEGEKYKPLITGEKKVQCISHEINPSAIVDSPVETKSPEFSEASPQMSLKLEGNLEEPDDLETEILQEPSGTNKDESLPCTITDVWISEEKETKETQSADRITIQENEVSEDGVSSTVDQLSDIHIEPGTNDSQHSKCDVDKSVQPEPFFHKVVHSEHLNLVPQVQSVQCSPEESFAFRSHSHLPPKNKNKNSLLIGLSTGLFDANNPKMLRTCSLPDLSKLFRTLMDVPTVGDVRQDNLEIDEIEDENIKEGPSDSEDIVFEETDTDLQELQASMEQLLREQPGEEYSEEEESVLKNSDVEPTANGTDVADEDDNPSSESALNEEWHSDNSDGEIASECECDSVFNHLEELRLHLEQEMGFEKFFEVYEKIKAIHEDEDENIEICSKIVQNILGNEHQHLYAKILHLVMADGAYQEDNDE
# [13] = target: T5, Serine/threonine-protein kinase Nek1 (Homo sapiens); conditions: at 1 µM
# [14] = target: T6, Serine/threonine-protein kinase Nek2 (Homo sapiens) (UniProt P51955); conditions: at 0.1 µM
# T6 sequence (whole entry): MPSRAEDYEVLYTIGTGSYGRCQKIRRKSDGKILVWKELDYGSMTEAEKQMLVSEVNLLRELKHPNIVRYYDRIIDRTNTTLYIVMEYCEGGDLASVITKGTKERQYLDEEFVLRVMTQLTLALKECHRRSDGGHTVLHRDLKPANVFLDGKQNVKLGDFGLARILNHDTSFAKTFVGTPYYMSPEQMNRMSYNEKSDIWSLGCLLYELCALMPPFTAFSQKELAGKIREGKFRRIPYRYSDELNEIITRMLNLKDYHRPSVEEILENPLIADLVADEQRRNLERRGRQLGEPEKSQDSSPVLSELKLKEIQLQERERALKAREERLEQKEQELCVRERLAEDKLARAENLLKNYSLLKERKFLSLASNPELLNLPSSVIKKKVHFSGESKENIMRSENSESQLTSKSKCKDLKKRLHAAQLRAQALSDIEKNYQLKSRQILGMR
# [15] = target: T6, Serine/threonine-protein kinase Nek2 (Homo sapiens); conditions: at 1 µM
# [16] = target: Serine/threonine-protein kinase Nek6 (Homo sapiens) (UniProt Q9HC98); conditions: at 0.1 µM
# [17] = target: Serine/threonine-protein kinase Nek6 (Homo sapiens) (UniProt Q9HC98); conditions: at 1 µM
# [18] = target: Serine/threonine-protein kinase Nek7 (Homo sapiens) (UniProt Q8TDX7); conditions: at 0.1 µM
# [19] = target: Serine/threonine-protein kinase Nek7 (Homo sapiens) (UniProt Q8TDX7); conditions: at 1 µM
# [20] = target: T7, Serine/threonine-protein kinase Nek9 (Homo sapiens) (UniProt Q8TD19); conditions: at 0.1 µM;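 further: reported value is the mean percent inhibition of NEK9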
# T7 sequence (whole entry): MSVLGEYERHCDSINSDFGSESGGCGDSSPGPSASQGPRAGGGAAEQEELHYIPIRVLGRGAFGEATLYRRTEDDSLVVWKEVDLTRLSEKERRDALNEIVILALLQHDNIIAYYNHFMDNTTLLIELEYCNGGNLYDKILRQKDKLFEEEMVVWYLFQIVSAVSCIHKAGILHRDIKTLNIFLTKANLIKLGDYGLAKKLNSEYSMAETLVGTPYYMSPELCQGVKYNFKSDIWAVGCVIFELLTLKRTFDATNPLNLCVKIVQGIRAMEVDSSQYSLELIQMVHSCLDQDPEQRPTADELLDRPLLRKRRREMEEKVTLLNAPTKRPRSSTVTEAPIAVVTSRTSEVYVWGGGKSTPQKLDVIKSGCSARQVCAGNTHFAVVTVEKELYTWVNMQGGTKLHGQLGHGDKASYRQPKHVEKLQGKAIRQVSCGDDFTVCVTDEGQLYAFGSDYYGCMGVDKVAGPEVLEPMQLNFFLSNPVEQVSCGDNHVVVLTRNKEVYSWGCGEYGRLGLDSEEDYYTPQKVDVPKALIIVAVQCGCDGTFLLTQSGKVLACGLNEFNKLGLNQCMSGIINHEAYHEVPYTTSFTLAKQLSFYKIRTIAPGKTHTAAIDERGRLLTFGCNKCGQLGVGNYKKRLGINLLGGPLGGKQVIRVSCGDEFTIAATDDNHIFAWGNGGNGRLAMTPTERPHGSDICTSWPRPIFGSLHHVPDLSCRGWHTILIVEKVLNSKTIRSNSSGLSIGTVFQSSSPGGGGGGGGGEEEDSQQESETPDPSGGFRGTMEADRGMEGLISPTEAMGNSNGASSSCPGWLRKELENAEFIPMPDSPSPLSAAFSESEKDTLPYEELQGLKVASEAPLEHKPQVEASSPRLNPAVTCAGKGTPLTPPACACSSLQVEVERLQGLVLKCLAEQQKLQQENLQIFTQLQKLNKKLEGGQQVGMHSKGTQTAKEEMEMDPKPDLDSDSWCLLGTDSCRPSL
# Serine/threonine-protein kinase Nek6 (Homo sapiens), sequence (Q9HC98 whole entry): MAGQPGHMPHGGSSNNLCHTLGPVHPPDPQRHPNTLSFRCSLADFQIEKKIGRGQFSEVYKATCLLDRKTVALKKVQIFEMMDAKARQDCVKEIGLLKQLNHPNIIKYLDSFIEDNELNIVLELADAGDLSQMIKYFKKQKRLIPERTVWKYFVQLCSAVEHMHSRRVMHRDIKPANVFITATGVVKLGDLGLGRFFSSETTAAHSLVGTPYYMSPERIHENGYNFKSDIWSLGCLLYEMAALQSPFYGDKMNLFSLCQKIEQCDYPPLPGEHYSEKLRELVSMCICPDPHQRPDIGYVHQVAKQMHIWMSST
# Serine/threonine-protein kinase Nek7 (Homo sapiens), sequence (Q8TDX7 whole entry, looked up): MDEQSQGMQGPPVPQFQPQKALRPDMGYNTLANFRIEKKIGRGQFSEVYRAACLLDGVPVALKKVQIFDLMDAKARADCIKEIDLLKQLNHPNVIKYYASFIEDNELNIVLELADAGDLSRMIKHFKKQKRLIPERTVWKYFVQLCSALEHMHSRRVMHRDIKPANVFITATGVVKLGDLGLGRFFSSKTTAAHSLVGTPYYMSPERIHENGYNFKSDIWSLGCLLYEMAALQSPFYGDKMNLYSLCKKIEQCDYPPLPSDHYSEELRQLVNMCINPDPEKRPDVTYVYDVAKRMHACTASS
# Casein kinase II subunit alpha (Homo sapiens), sequence (P68400 whole entry, looked up): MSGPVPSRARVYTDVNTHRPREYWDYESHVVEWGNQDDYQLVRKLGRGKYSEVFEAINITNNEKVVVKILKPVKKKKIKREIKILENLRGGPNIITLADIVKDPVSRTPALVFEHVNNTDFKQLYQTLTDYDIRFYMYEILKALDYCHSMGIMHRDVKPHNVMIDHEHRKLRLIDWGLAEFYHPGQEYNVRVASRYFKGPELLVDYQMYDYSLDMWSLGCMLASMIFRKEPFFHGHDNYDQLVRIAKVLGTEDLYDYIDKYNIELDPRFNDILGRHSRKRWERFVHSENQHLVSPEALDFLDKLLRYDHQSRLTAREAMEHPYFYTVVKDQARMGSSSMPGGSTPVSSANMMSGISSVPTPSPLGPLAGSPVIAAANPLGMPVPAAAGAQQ
# Sphingosine kinase 1 (Homo sapiens), sequence (Q9NYA1 whole entry): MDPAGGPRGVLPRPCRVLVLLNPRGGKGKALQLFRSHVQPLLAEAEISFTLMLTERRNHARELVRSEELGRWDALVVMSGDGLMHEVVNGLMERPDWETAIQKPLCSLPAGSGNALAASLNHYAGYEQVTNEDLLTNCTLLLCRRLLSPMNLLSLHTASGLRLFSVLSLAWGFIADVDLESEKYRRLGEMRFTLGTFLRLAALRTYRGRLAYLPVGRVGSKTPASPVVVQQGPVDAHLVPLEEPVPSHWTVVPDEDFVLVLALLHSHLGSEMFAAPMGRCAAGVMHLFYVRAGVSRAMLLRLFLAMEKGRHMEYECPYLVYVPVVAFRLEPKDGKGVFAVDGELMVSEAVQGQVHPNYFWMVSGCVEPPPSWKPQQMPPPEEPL
smiles,measurement,setting,value
Fc1ccc(Nc2nccc(-c3c(-c4ccc(C(F)(F)F)cc4)nn4ncccc34)n2)cc1F,inhibition,[1],-1.66%
same,inhibition,[2],-0.99%
same,inhibition,[3],-0.13%
same,inhibition,[4],2.02%
same,inhibition,[5],1.28%
same,inhibition,[6],9.17%
same,inhibition,[7],4.1%
same,inhibition,[8],5.58%
same,inhibition,[9],3.19%
same,inhibition,[10],2.59%
same,inhibition,[11],4.2%
same,inhibition,[12],1.24%
same,inhibition,[13],1.72%
same,inhibition,[14],4.93%
same,inhibition,[15],4.4%
same,inhibition,[16],-0.59%
same,inhibition,[17],0.48%
same,inhibition,[18],3.33%
same,inhibition,[19],2.76%
same,inhibition,[20],4.79%
